# High-throughput results as filed in PubChem.
# HePTP inh: inhibitors of human HePTP phosphatase, primary screen, biochemical, absorbance, leukemia target | Tyrosine-protein phosphatase non-receptor type 7 (Homo sapiens), P35236 | recombinant HePTP phosphatase activity, OD absorbance | inhibition, % at 20 µM | 0.64% of 110,000 active | AID 521, 2006; in the data active = inhibition above about 50%
# Target sequence (P35236 whole entry, looked up): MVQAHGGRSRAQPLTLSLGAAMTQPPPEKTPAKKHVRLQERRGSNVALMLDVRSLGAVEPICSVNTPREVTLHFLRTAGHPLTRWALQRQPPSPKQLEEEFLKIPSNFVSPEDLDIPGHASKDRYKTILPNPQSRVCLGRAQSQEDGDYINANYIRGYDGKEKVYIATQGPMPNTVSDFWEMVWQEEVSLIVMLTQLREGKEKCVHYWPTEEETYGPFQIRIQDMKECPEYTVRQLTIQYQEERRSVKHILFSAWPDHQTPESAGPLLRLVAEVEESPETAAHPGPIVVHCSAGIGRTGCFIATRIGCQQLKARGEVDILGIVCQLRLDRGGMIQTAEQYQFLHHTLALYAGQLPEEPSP
# Smad3 inh: Smad3/FoxH1 peptide binding inhibitors, primary screen, biochemical, TR-FRET; Mothers against decapentaplegic homolog 3 (Homo sapiens), P84022; TR-FRET Smad3/Dy647-FoxH1 peptide binding, europium anti-His; inhibition, % at 25 µM; 0.29% of 88,000 active;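 active = compounds that reduce the energy-transfer binding signal between the protein and its labelled peptide by more than half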
# ERb coact inh: inhibitors of ERβ-SRC1 coactivator interaction, primary screen, biochemical, TR-FRET, ERβ LBD, SRC-1 peptide. Estrogen receptor beta (Homo sapiens), Q92731. TR-FRET ER-beta LBD / SRC1-Cy5 peptide binding; receptor agonist-loaded with 1 µM estradiol. inhibition, % at 25.6 µM. 1.3% of 86,000 active. AID 633, 2007;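 active = compounds whose percent inhibition of the receptor-coactivator binding signal exceeds about 50% in the single-dose screen, limit read from the data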
# ERa coact pot: enhancers of ERα–SRC-1 coactivator binding, primary screen, biochemical, TR-FRET, ERα LBD, low estradiol | AID 639, 2007 | TR-FRET ERalpha-LBD/SRC-Cy5 coactivator binding, 2 h; 100 = basal binding, no effect | coactivator binding (% of control), % at 25.6 µM | Estrogen receptor (Homo sapiens), P03372 | 1.3% of 86,000 active; in the data active = activity above about 200%;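 note: binding measured in presence of low estradiol as agonist stimulus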
# Calb biofilm kill: clotrimazole potentiators killing Candida biofilms, primary screen, with clotrimazole, Alamar Blue; C. albicans biofilm + clotrimazole; inhibition, % at 6 µM; 0.14% of 85,000 active;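 active = inhibition above 20%; inactive = inhibition below 20%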;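 note: preformed 24 hr biofilms exposed to compound for 48 hr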
# ERa SRC1 inh: ERα–SRC-1 coactivator interaction inhibitors, primary screen, biochemical, TR-FRET, ERα LBD, estradiol-bound | TR-FRET ER-alpha LBD / SRC-1 peptide | inhibition, % at 25.6 µM | 1.7% of 86,000 active | AID 629, 2007; in the data active = inhibition above about 50%
# Hits are given with their value; - = inactive; . = no result shown; ! = not active in a repeat; [ ] = dose if it differs, or a comment. The list is not random: actives were taken first. Their share in the collection is about 2.9%.
SMILES,HePTP inh,Smad3 inh,ERb coact inh,ERa coact pot,Calb biofilm kill,ERa SRC1 inh
Cc1ccc(/C=C/C(=O)N2CCN(C/C=C/c3ccccc3)CC2)o1,-,.,.,.,.,.
O=C(Nc1ccc2c(c1)OCO2)C1CCN(C(=O)CSc2ncnc3ccccc23)CC1,-,-,-,-,-,55[fluorescence artefact?]
COc1cc2nc(NC(=O)c3ccccc3)[nH]c(=O)c2cc1OC,-,-,-,-,-,-
c1ccc(OCCCN2CCCC2)cc1,-,-,-,-,-,-
Cc1ccc(C2OC(=O)c3ccccc32)cc1 (stereo not drawn),-,.,.,.,.,.
CCOc1cccc(-c2nnc3sc(-c4ccco4)nn23)c1,-,-,-,244,-,-
O=C1NC(=O)N(c2ccccc2)C(=O)/C1=C\c1ccc(Br)o1,69,.,.,.,.,.
CC1(C)Cc2c(sc(NC(=O)C3(c4ccccc4)CCCC3)c2C#N)CO1,106,.,.,.,.,.
O=C1/C(=C/c2c(Cl)cccc2Cl)SC(=S)N1CC1CCCO1 (stereo not drawn),-,.,.,.,.,.
COc1ccc([C@@H](Nc2ccccn2)c2cc(C(C)(C)C)cc(C(C)(C)C)c2O)cc1,.,69,.,.,.,.
Oc1ccc(Cl)cc1/C=N/Nc1cc(N2CCCC2)nc(N2CCCC2)n1,-,.,.,.,.,.
COc1cccc(N(C(C)=O)c2nc(C)cc(C)c2C#N)c1,-,-,94[fluorescence artefact?],-,-,-
O=C(NCCCN1CCN(Cc2ccccc2)CC1)C1CCN(c2nnc(-n3cccc3)s2)CC1,-,-,-,-,-,-
CC1(C)Cc2nc3sc4c(SCC(=O)NCc5ccco5)ncnc4c3cc2CO1,-,-,-,289[fluorescence artefact?],-,-
CC(=O)Nc1ccc(/C=C2\SC(=S)N(C)C2=O)cc1,-,.,.,.,.,.
COc1ccc(CNC(=O)COC(=O)c2cc(-c3ccco3)nc3ccccc23)cc1,.,-,77,-,-,87[fluorescence artefact?]
O=C(NC1CCN(Cc2ccccc2)CC1)C1CCCN(c2nnc(-n3cccc3)s2)C1 (stereo not drawn),-,-,-,-,-,-
COc1ccccc1N1CCN(Cc2cc(Br)c(O)c3ncccc23)CC1,-,-,-,-,-,50[fluorescence artefact?]
Nc1c(S(=O)(=O)c2cccs2)c2nc3ccccc3nc2n1Cc1ccccc1,.,-,-,206,-,-
COCCCNC(=O)CN(c1cccc(Br)c1)S(=O)(=O)c1ccccc1,-,.,.,.,.,.
COc1ccc(OCC(=O)Nc2cc(-c3nn4c(C)nnc4s3)ccc2C)cc1,-,-,-,276[fluorescence artefact?],-,-
Cn1c(=O)cc(SCC(=O)NCC2CCCO2)c2ccc(Cl)cc21 (stereo not drawn),-,50[fluorescence artefact?],-,-,-,-
NC(=O)c1cc(NC(=O)c2cccs2)cc(C(N)=O)c1,-,.,.,.,.,.
Cc1cccc(S(=O)(=O)c2c(N)n(Cc3ccco3)c3nc4ccccc4nc23)c1,-,-,61,-,-,-
COc1ccc(-n2c(Cc3cccn3C)nnc2SCC(=O)NC2CCCCC2)cc1,-,-,-,-,64,-
SMILES,HePTP inh,Smad3 inh,ERb coact inh,ERa coact pot,Calb biofilm kill,ERa SRC1 inh
Cc1ccc(S(=O)(=O)N2CCN(C(=O)COc3ccccc3)CC2)cc1,-,.,.,.,.,.
COc1ccc(S(=O)(=O)NNC(=O)c2ccc(F)cc2)cc1,-,.,.,.,.,.
COCC(=O)Nc1cc(C)c2c(=O)oc3ccccc3c2n1,-,-,-,-,-,-
c1ccc(OCc2nnc3sc(C4COc5ccccc5O4)nn23)cc1 (stereo not drawn),-,-,60,-,-,58
Cn1c(SCC(=O)Nc2ccccc2F)nnc1-c1cc2ccccc2o1,.,-,-,597[fluorescence artefact?],-,-
CCC(Oc1ccccc1)C(=O)Nc1ncccn1 (stereo not drawn),-,.,.,.,.,.
O=C(Nc1ccccc1)c1cccc(-c2nnc(-c3ccccc3)o2)c1,-,-,-,309[fluorescence artefact?],-,-
CC(C)(C)C1CCc2c(sc(NC(=O)c3ccncc3)c2C#N)C1 (stereo not drawn),-,.,.,.,.,.
O=C1NN(c2ccccc2)C(=O)/C1=C/c1ccc([N+](=O)[O-])o1,103,.,.,.,.,.
Cc1ccc(C)n1Cc1ccc(C(=O)O)cc1,104!,-,-,-,-,-
CCN(CC)S(=O)(=O)c1ccc2[nH]cc(C(=O)NCCN3CCCCCC3)c(=O)c2c1,-,-,-,-,-,-
Oc1cccc(/C=N/Nc2nncc(-c3ccccc3)n2)c1,-,.,.,.,.,.
Cc1csc2ncc(C(=O)N3c4ccccc4CC3C)c(=O)n12 (stereo not drawn),.,-,87,-,-,-
CCOCCCNC(=O)c1c[nH]c2ccc(S(=O)(=O)Nc3cccc(OC)c3)cc2c1=O,-,-,-,-,-,53
C=CCC1(O)CC(c2ccc(C)cc2)NC(c2ccc(C)cc2)C1C (stereo not drawn),-,.,.,.,.,.
Cc1cc2sc(C(=O)O)c(C)c2s1,.,54[fluorescence artefact?],-,-,-,-
COc1ccc(N2CCn3c2nc2c3c(=O)n(CCCc3ccccc3)c(=O)n2C)cc1,-,-,-,-,-,87[fluorescence artefact?]
CN1CCc2nc(SCC(=O)Nc3ccc(F)cc3)c(C#N)cc2C1,-,-,-,-,-,83
O=[N+]([O-])c1ccc2c(N=Nc3ccc4ccccc4c3O)c(O)cc(S(=O)(=O)O)c2c1,.,72,.,.,.,.
C(=N\n1cnnc1)/c1cn[nH]c1-c1ccccc1,-,.,.,.,.,.
COc1ccc(OC)c(C(c2nnnn2Cc2ccccc2)N2CCC(C(N)=O)CC2)c1 (stereo not drawn),-,-,-,-,-,-
Cc1ccc2c(Cl)c(C(=O)N3CCN(c4ccc(Cl)cc4)CC3)sc2c1,-,.,.,.,.,.
O=C1NN(c2ccc(I)cc2)C(=O)/C1=C\c1ccc(F)cc1,104,.,.,.,.,.
Cc1ccc(-n2c(SCC(=O)Nc3ccc4c(c3)OCO4)nnc2-c2cccs2)cc1,-,-,-,378[fluorescence artefact?],-,85[fluorescence artefact?]
O=C(CCn1c2ccccc2c2ccccc21)N/N=C/c1ccccc1,-,.,.,.,.,.
O=C1NC(=O)N(c2ccccc2)C(=O)/C1=C/c1ccc(-c2ccccc2C(=O)O)o1,-,.,.,.,.,.
COCC(=O)Nc1sc2c(c1C(=O)OC)CCCC2,-,-,-,-,-,-
C#CC[N+]1(CC#Cc2ccc(C#CC[N+]3(CC#C)CCOCC3)cc2)CCOCC1,.,-,60[fluorescence artefact?],-,-,-
